Reference: the supplement of paper PMC9334596
Values joined by “and” are separate entries in the source; they are usually repeats but may differ in a detail not shown here. Identical values can stand only once. In all, about 5,300 compounds were measured (“PER2::LUC luminescence relative to vehicle control”: median about 0.96, highest 2% from about 1.3 on). Many of the other results were omitted from the sample, so the highest values are more common in it than they were.

Test system: mPer2Luc MEF
Test: PER2::LUC luminescence relative to vehicle control (fold of vehicle); higher = higher PER2::LUC reporter signal
Settings: 10 µM
Summary of the method: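 Compounds from commercial libraries were added at 10 μM to 384-well plates seeded 48 h earlier with ~3000 mPer2Luc mouse embryonic fibroblasts per well. The cells were kept in DMEM with 10% FBS at 37 °C and 5% CO2. Luminescence was read with ONE-Glo 24 h and 30 h after treatment, then an alamarBlue viability assay was run. Values are PER2::LUC luminescence relative to vehicle control, as fold change.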

SMILES | PER2::LUC luminescence (time after treatment 24 h) | PER2::LUC luminescence (time after treatment 30 h)
NC(CCCCCP(=O)(O)O)C(=O)O (racemic) | 1.22 | 1.09
CC(=O)Nc1cc([As](=O)(O)O)ccc1O | 1.04 and 1.02 | 1.06 and 0.878
CC[C@H](C)[C@@H]([C@@H](CC(=O)N1CCC[C@H]1[C@H](OC)[C@@H](C)C(=O)N[C@H](C)[C@@H](O)c1ccccc1)OC)N(C)C(=O)[C@@H](NC(=O)[C@@H](NC)C(C)C)C(C)C | 0.378 | 0.38
COc1c2c3c4c(c(OC)c(=O)c5c(O)cc(OC)c(c6c(OC)cc(O)c(c1=O)c63)c54)[C@@H](C(C)=O)[C@@](C)(O)C2 | 1.14 | 1.06
COc1ccc(C(C)(C)C)cc1CN[C@H]1C2CCN(CC2)[C@H]1C(c1ccccc1)c1ccccc1 | 0.868 | 0.939
NCCc1ccc(O)cc1 | 1.03 and 0.947 | 0.942 and 0.934
COc1cc(=O)oc(/C=C/C=C/C=C/C(C)=C/[C@@]2(C)O[C@H](C)[C@](C)(O)[C@H]2O)c1C | 0.952 | 0.913
C=C(C)c1cc2cc(C(C)=O)c(O)cc2o1 | 1.31 | 1.39
O=[N+]([O-])c1cc([As](=O)(O)O)ccc1O | 1.08 | 1.54
CCCCCCC(=O)CCCCCC/C=C/C[C@@H](O)[C@H](O)[C@@](N)(CO)C(=O)O | 1.26 | 1.35
O=C(O)[C@@H]1C[C@H]2C[C@@H](CP(=O)(O)O)CC[C@H]2CN1 | 1.03 | 0.966
OCC1C(O)C(O)C2C(O)CCN12 (stereo not drawn) | 1.1 | 1.08
COc1ccc(/C=C/c2cc(O)cc(O)c2)cc1 | 1.69 | 1.76
Cc1[nH]c2ccc(O)cc2c1CCN | 1.08 and 1.05 | 0.977 and 1.35
COc1ccc(O)c(C(C)(C)C)c1.COc1ccc(O)cc1C(C)(C)C | 0.868 | 1.18
CCCC(=O)O[C@@H]1[C@@H](C)[C@@]2(O)[C@@H](C=C(CO)C[C@]3(O)C(=O)C(C)=C[C@@H]23)[C@@H]2C(C)(C)[C@]12OC(=O)CCC | 1.13 | 0.899
NCCc1c[nH]c2ccc(O)cc12 | 0.925 | 0.97
NCC(CC(=O)O)c1ccc(Cl)s1 (racemic) | 1.04 | 0.985
COc1cc2c(cc1F)C(c1ccccc1Cl)=Nc1c(n[nH]c1C)N2 | 0.461 | 0.367
Cc1ncc(C[n+]2csc(CCO)c2C)c(=O)[nH]1 | 1.01 | 0.895
O=[N+]([O-])c1ccc([As](=O)(O)O)cc1 | 1.13 | 0.866
C=CCc1ccc(OC)cc1 | 0.993 | 0.968
CC(=O)Oc1ccc(/C=C/c2cc(OC(C)=O)cc(OC(C)=O)c2)cc1 | 1.76 | 1.65
CC(=O)OCC1=C[C@H]2[C@@H]3C(C)(C)[C@]3(OC(=O)Cc3ccccc3)C[C@@H](C)[C@]2(O)[C@@H]2C=C(C)C(=O)[C@@]2(O)C1 | 1.21 | 1.09
